Bioassay records (PubChem BioAssay)
L3MBTL1 inh: qHTS Assay for the Inhibitors of L3MBTL1 | AlphaScreen L3MBTL1–H3K9me1 peptide binding | Potency, µM (titrated, usually from 57.1 µM), hits mostly inhibitors | 0.66% of 230,000 active | AID 485360, 2010; also: nearly all actives have a fitted effect of over 60% in size
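L3MBTL1 (50 nM) pre-complexed 30 min with biotinylated H3(1-15)K9me1 peptide (75 nM), then compounds added for 30 min at room temperature; AlphaScreen streptavidin donor/nickel chelate acceptor beads (10 ug/mL final) read after 30 min dark incubation.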
BAZ2B block: qHTS Assay for Inhibitors of BAZ2B; 4.4% of 360,000 active; Bromodomain adjacent to zinc finger domain protein 2B (Homo sapiens), Q9UIF8; AID 504333, 2011; AlphaScreen BAZ2B-H3K14Ac peptide displacement; Potency, µM (highest dose often 114 µM), most hits filed as inhibitors; also: nearly all actives have a fitted effect of over 60% in size
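Complex of BAZ2B and biotin-H3K14Ac (50 nM apiece) forms over 30 min at RT, then faces library compounds up to 110 uM for another 30 min; AlphaScreen beads added, 20 min dark incubation, luminescence read.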
HP1b chromo inh: HTS for Inhibitors of HP1-beta Chromodomain Interactions with Methylated Histone Tails; Chromobox protein homolog 1 (Homo sapiens), P83916; AlphaScreen HP1-beta / biotin-H3K9me3 peptide binding; Potency, µM (doses to about 114 µM), hits mostly inhibitors; 0.56% of 390,000 active; also: nearly all actives have a fitted effect of over 70% in size
Target sequence (P83916 whole entry, looked up): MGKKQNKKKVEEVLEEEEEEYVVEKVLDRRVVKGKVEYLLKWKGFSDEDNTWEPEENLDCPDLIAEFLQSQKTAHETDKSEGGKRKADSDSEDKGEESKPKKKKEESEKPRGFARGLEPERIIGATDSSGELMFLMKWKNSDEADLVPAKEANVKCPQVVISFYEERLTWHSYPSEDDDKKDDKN
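Compound inhibition of the preformed complex between 50 nM HP1-beta and 50 nM biotinylated H3K9me3 peptide was read by AlphaScreen. Buffer was PBS pH 7.4 with 0.01% Tween-20. Incubations ran 30 min at room temperature, with 10 ug/mL donor/acceptor beads.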
JMJD2A Tudor: qHTS Assay for Inhibitors of JMJD2A-Tudor Domain; Potency, µM (titrated, usually from 114 µM), most hits filed as inhibitors; AID 504339, 2011; 4.4% of 390,000 active; AlphaScreen JMJD2A-Tudor / H3K4me3 peptide binding; Lysine-specific demethylase 4A (Homo sapiens), O75164; also: nearly all actives have a fitted effect of over 50% in size
G9a inh: qHTS Assay for Inhibitors of Histone Lysine Methyltransferase G9a | Histone-lysine N-methyltransferase EHMT2 (Homo sapiens), Q96KQ7 | G9a H3K9 monomethylation, AlphaScreen, 2 h | Potency, µM (titrated, usually from 102 µM), usual class: inhibitors | 8.8% of 350,000 active | AID 504332, 2011; also: nearly all actives have a fitted effect of over 75% in size
Target sequence (Q96KQ7 913-1193 limits assumed): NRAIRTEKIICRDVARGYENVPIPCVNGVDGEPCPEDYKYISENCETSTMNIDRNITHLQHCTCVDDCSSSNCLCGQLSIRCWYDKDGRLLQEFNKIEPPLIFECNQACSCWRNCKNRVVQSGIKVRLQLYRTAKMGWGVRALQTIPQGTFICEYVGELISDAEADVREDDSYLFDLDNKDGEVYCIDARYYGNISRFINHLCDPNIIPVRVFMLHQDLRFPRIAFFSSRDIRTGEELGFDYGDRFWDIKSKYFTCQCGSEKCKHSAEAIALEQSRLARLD
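Readings reflect AlphaScreen signal from monomethyl-H3K9 antibody detection. HMT at 20 nM; substrate b-H3K9 500 nM; cofactor SAM 20 uM; 2 h RT reaction; compounds tested as titrations in qHTS with 15 min preincubation.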
Sfp PPTase inh: qHTS Assay for Inhibitors of Bacillus subtilis Sfp phosphopantetheinyl transferase (PPTase) | 4'-phosphopantetheinyl transferase ffp (Bacillus subtilis), Q9F4F7 | Potency, µM, hits mostly inhibitors | 3.5% of 310,000 active | Biochemical Sfp PPTase activity, qHTS;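 also: the enzyme is Sfp with the accession as filed and its product quenches rhodamine fluorescence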
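Reaction rates are the 30-min fluorescence difference (ex 525, em 598 nm) in wells containing 15 nM Sfp, 5 uM rhodamine-CoA and 12.5 uM BHQ-2-YbbR at pH 7.6 with 10 mM MgCl2.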
A number is an active result; – = inactive; ? = inconclusive; · = no result shown; [ ] = another dose, or the depositor's remark. This is a sample that favours compounds with a hit; in the whole collection about 12% have one here. Calls follow the shape of the dose curve; as a rule, active = well fitted curve in the direction sought with a large enough effect; inconclusive = small, poorly fitted or top-dose-only effect, or another doubt; inactive = no such curve, though single readings can be large; an effect the other way counts as inactive or inconclusive.

SMILES | L3MBTL1 inh | BAZ2B block | HP1b chromo inh | JMJD2A Tudor | G9a inh | Sfp PPTase inh
Cc1ccc(-c2nn3c(=O)cc(CN4CCN(C(=O)Nc5cc(Cl)ccc5C)CC4)nc3s2)cc1 | · | – | – | – | – | ·
CCCCn1nc(C(=O)Oc2ccc3c(C)cc(=O)oc3c2)c2ccccc2c1=O | – | – | – | – | 2.82µM | –
O=C(COc1cccc([N+](=O)[O-])c1)N/N=C/c1ccco1 | – | ? | – | ? | ? | –
Cc1ccc2nc(NNC(=O)c3ccc(S(=O)(=O)N4CCc5ccccc5C4)cc3)sc2c1 | ? | 4.5µM | – | ? | – | –
O=C(C[C@H]1C[C@H](C(=O)N2CCOCC2)[C@@]2(CCC3CCCC3)c3[nH]c4cc(-c5ccco5)ccc4c3CCN2C1=O)NCCN1CCOCC1 | – | · | ? | – | · | ·
Cc1nc2ccccc2c(=O)n1CCN1CCOCC1 | · | – | – | – | – | –
Cc1nc(Nc2ccc(S(N)(=O)=O)cc2)sc1-c1ccccc1 | · | ? | – | ? | 31.6µM | –
C=CCOc1cccc(C2C(C(=O)c3ccco3)=C(O)C(=O)N2Cc2ccco2)c1 (centres undefined) | · | – | – | – | 45µM | ?
COc1cc(NC(=O)Cn2ccn(-c3cc(C)cc(C)c3)c(=O)c2=O)cc(OC)c1 | · | – | – | – | – | ·
O=C(COc1ccc(Cl)cc1Cl)NCc1ccco1 | – | – | – | – | 56µM | –
CC(C)Oc1ccc(CNC(=O)C(C)n2ccc3cc(S(=O)(=O)N4CCCCCC4)ccc32)cc1 (centres undefined) | · | – | – | – | – | ·
COc1cc(Cl)c(NC(=O)CN(C)S(=O)(=O)c2ccc3c(c2)CCCC(=O)N3)c(OC)c1 | · | – | – | – | – | ·
COC(=O)N/N=C\c1ccc(OC(=O)c2ccco2)cc1 | · | – | – | – | – | –
COC(=O)C1=C(C(=O)OC)[C@@H]2N(C)c3ccc(OC)cc3[C@@]23C[C@@H](C(=O)OC)N(S(=O)(=O)c2ccc(C#N)cc2)C3=N1 | · | · | · | · | · | –
Cc1cc2ccc(=O)oc2cc1OC[C@@H](O)C(C)(C)O | · | · | · | · | · | –
Cc1cc(-c2ccc(C)c(S(=O)(=O)NCCCN3CCN(c4ccccc4)CC3)c2)on1 | · | ? | – | ? | 71µM | –
CCOc1ccc(-c2nonc2NC(=O)c2ccccc2C)cc1 | · | – | – | – | – | ·
CC(/C=C/c1ccccc1)=N/NC(=O)c1cc([N+](=O)[O-])cc([N+](=O)[O-])c1 | – | – | – | – | – | ?
CC[C@H](C)[C@H](NC(=O)[C@H](Cc1ccc(O)cc1)NC(=O)[C@H](Cc1cnc[nH]1)NC(=O)[C@H](CCCNC(=N)N)NC(=O)[C@H](CC(C)C)NC(=O)[C@H](C)NC(=O)[C@H](CO)NC(=O)[C@H](Cc1ccc(O)cc1)NC(=O)[C@H](Cc1ccc(O)cc1)NC(=O)[C@H](CCCNC(=N)N)NC(=O)[C@H](C)NC(=O)[C@H](CCSC)NC(=O)[C@H](CC(=O)O)NC(=O)[C@H](CCC(=O)O)NC(=O)[C@H](C)NC(=O)[C@@H]1CCCN1C(=O)[C@H](C)NC(=O)[C@H](CC(=O)O)NC(=O)[C@H](CCC(=O)O)NC(=O)CNC(=O)[C@@H]1CCCN1C(=O)[C@H](CC(N)=O)NC(=O)[C@H](CC(=O)O)NC(=O)[C@@H]1CCCN1C(=O)[C@H](CCCCN)NC(=O)[C@H](CO)NC(=O)[C@@H]1CCCN1C(=O)[C@@H](N)Cc1ccc(O)cc1)C(=O)N[C@@H](CC(N)=O)C(=O)N[C@@H](CC(C)C)C(=O)N[C@H](C(=O)N[C@H](C(=O)N[C@@H](CCCNC(=N)N)C(=O)N[C@@H](CCC(N)=O)C(=O)N[C@@H](CCCNC(=N)N)C(=O)N[C@@H](Cc1ccc(O)cc1)C(N)=O)[C@@H](C)O)[C@@H](C)CC | · | · | · | · | · | –
CCNC(=S)N/N=C(\C)c1ccc(N2CCOCC2)cc1 | – | – | – | – | – | –
COc1ccc(N2CCN(C(=O)c3ccc4c(c3)NC(=O)C(CSCc3cccc(F)c3)N4)CC2)cc1 (centres undefined) | · | – | · | · | 20µM | 56µM
N#Cc1ccccc1NC(=S)NC(=O)C1CCC1 | · | – | – | – | 71µM | –
CC1CCN(S(=O)(=O)c2nnc(NC(=O)c3ccccc3Br)s2)CC1 | – | – | – | – | – | –
COCCCN1CCc2nc(SCC(=O)Nc3ccc(C)c(Cl)c3)[nH]c(=O)c2C1 | · | – | – | – | – | ·
S=c1[nH]nc(-c2cccnc2)n1/N=C/C=C/c1ccco1 | 22.4µM | 44.7µM | – | 20µM | · | 15.8µM
SMILES | L3MBTL1 inh | BAZ2B block | HP1b chromo inh | JMJD2A Tudor | G9a inh | Sfp PPTase inh
COc1ccc(N=c2cc(-c3ccc(OC)cc3)oc3ccccc23)cc1 | ? | 28.2µM | – | 39.8µM | 14.1µM | ?
O=C(CN1CC(=O)Oc2ccccc21)OCC(=O)c1cccc(Br)c1 | – | 8.9µM | – | 40µM | 45µM | 71µM
Cc1ccc(-n2nc3c(c2NC(=O)C(C)(C)C)CSC3)c(C)c1 | – | – | ? | – | 39.8µM | 70.8µM
Fc1ccc([C@@H]2Nc3ccccc3[C@@H]3C=CC[C@@H]32)cc1 | · | – | – | ? | 2.24µM | ·
O=S(=O)(Nc1ccc(O)c2ccccc12)c1cccs1 | · | – | 45µM | 13µM | 7.1µM | ?
COc1cc(CN2CCC(C(=O)N3CCCC(C)C3)CC2)cc(Br)c1O (centres undefined) | – | 22.4µM | ? | ? | 7.94µM | –
Cc1nnc(NC(=O)C2CCN(S(=O)(=O)c3cc([N+](=O)[O-])ccc3Cl)CC2)o1 | 25µM | 16µM | – | 10µM | ? | ·
CCOC(=O)c1c(C)[nH]c(C(=O)Cn2c(=O)c3c(ncn3CC)n(Cc3ccccc3)c2=O)c1C | – | – | – | – | 8.9µM | –
Cc1ccccc1CSc1nnc(C)c(=O)n1N | – | – | – | – | – | –
COc1ccc(C(=O)Nc2cccc(-c3nc4cccnc4s3)c2C)c(OC)c1 | · | – | – | ? | 11µM | ·
O=C(Cc1ccccc1)Nc1nnc(-c2ccco2)o1 | – | 28µM | – | 45µM | – | –
Cc1cc(N2CCN(c3cccc(C)c3C)CC2)n2nc(C)c(-c3ccc(Cl)cc3)c2n1 | · | – | – | – | – | ·
C=CCc1cc(OC)ccc1OCCOCCC(C(=O)OCC)C(=O)OCC | – | – | – | – | – | –
CC(C)(C)OC(=O)N1CCC(c2c(C(=O)NCCN3CCOCC3)cnn2-c2cccc(Cl)c2)CC1 | · | – | – | – | – | ·
COc1ccc(-n2c(CN3CCC(C(N)=O)CC3)nc3ccc([N+](=O)[O-])cc3c2=O)c(OC)c1 | · | ? | – | – | 56µM | –
O=[N+]([O-])c1nn(-c2ccc3c(c2)OCCO3)n(O)c1=NCc1ccc(F)cc1Cl | · | – | – | – | – | –
O=c1c2ccccc2nc(-c2ccccc2O)n1Cc1ccccc1 | · | · | · | 79.4µM | · | ·
CC1C=CC=CC=CC=CC=CC=CC=CC(OC2OC(C)C(O)C(N)C2O)CC2OC(O)(CC(O)CC(O)C(O)CCC(O)CC(O)CC(=O)OC(C)C(C)C1O)CC(O)C2C(=O)O (centres undefined) | · | · | – | 11µM | · | ·
CCCCc1ncc(CN2CCN(Cc3ccc(C)cc3)C(CCO)C2)[nH]1 (centres undefined) | – | – | – | – | · | –
Cc1ccc(-n2nc(C)c3c(C)cc(=O)n(CC(=O)N4CCCc5ccccc54)c32)cc1 | · | – | – | – | – | ·
Cc1ccc(S(=O)(=O)CNC(=S)c2cccc(C)c2)cc1 | · | – | ? | – | 10µM | –
Cc1cccc(C)c1OCC(=O)N/N=C/C=C/c1ccco1 | · | – | – | – | 31.6µM | –
Cc1ccc(OCC(=O)c2cc(C)n(C)c2C)c([N+](=O)[O-])n1 | ? | 56.2µM | – | – | ? | ?
Cc1c(N=C2Nc3cccc4cccc2c34)c(=O)n(-c2ccccc2)n1C | – | – | – | – | – | –
COc1cccc(N2CCN(C(=O)c3cc4c(=O)n(Cc5cccs5)ccc4nc3C)CC2)c1 | · | – | – | ? | – | ·
CSCC[C@H](NC(=O)[C@H](CC(C)C)NC(=O)CNC(=O)[C@H](Cc1ccc(O)cc1)NC(=O)[C@H](Cc1ccccc1)NC(=O)[C@H](CCCCN)NC(=O)[C@H](CC(N)=O)NC(=O)[C@@H]1CCCN1C(=O)[C@H](CC(=O)O)NC(=O)[C@H](C)NC(=O)[C@@H]1CCC(=O)N1)C(N)=O | · | · | · | · | · | –
CCOc1cc(-c2nc(-c3ccccc3)c(-c3cc([N+](=O)[O-])ccc3C)[nH]2)ccc1O | · | ? | – | ? | 14.1µM | –
CCCCOCc1cc(CN2CCN(c3cccc(Cl)c3)CC2)c(O)c2ncccc12 | · | 5.62µM | – | 3.98µM | – | ·
C1CCN2C[C@H]3C[C@H](CN4CCCCC34)C2C1 (some centres undefined) | · | · | · | · | –[2.33 µM] | –
Cc1cc(/C=C2\SC(=S)NC2=O)c(C)n1-c1ccc(O)cc1 | – | 40µM | ? | –[11.4 µM] | · | 45µM
